Compound activity from PubChem.
Only some compounds are listed: those with a hit (about 6% of all), similar ones and a draw of the others.
D1 agonist: activates the human D1 dopamine receptor. HEK293 T-REx D1 cells, calcium flux, agonist mode. AID 504660. 1% of 360,000 active. P21728. activation, % at 2 µM; in the data active = activation above about 30%; also: 0% is about no effect
Target sequence (P21728 whole entry, looked up): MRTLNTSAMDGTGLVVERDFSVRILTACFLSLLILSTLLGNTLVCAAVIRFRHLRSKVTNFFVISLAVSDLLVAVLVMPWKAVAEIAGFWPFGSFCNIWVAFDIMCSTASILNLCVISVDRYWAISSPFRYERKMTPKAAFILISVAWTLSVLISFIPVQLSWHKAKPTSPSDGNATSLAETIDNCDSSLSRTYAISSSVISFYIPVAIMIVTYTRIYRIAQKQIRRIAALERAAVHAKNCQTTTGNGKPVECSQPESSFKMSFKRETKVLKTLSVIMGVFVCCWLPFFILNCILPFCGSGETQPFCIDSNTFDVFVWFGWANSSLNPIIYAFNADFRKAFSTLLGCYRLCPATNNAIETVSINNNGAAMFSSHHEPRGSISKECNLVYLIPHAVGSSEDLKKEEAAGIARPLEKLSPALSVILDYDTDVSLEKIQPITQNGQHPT
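Tetracycline-induced HEK293 TREx D1 cells, force-coupled to calcium signalling, were dye-loaded with a no-wash calcium kit. Compound was pin-added after a 10 s baseline. Fluorescence was read kinetically at 1 cycle/s for 180 s, with calcium rises flagged as agonism.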
D3 ag: agonists of human D3 dopamine receptor | AID 652048 | 0.58% of 410,000 active | P35462 | max activation, % | D3R DiscoveRx beta-arrestin cells, luminescence, 90 min; in the data active = max activation above about 30%; also: 0% is about no effect
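Agonist-mode cell screen: cells plated at 1500/well and incubated overnight at 37 °C, then exposed to library compounds for 90 min at 37 °C. Detection reagent was added for 30–60 min at room temperature, and luminescence was read.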
D3 antag: D3 dopamine receptor (human) antagonism. P35462. D3R cells, DiscoveRx beta-arrestin luminescence, antagonist mode; stronger effect = lower value. max response, negative = inhibition, %. 2.5% of 360,000 active. AID 652054; in the data active = max response below about -50%; inconclusive = no clear call, values can overlap the other calls; also: % is scaled to controls: 0 for no effect and ±100 for the full control effect
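Cells expressing the human receptor were seeded at 1500 cells/well, incubated overnight at 37 degrees C in 5% CO2, then exposed to library compounds with dopamine controls for 90 minutes at 37 degrees C before luminescent detection.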
D1 antagonist: antagonists of human D1 dopamine receptor | P21728 | 3.2% of 360,000 active | activity change, negative = inhibition, % at 10 µM | HEK293 TREx D1 cells, calcium flux, dopamine EC80; stronger effect = lower value; in the data active = activity change below about -30%; also: % is scaled to controls: 0 for no effect and ±100 for the full control effect
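Allosteric or orthosteric antagonism assessed as attenuation of the calcium response to EC80 dopamine, added 180 s after compound, in induced HEK293 Trex D1 cells loaded with no-wash calcium dye.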
D1 PAM: human D1 dopamine receptor positive modulation; HEK293 TREx D1 cells, calcium flux, dopamine EC20 potentiation; potentiation, % at 10 µM; 0.036% of 360,000 active; in the data active = potentiation above about 30%; also: 0% is about no effect
* hit, by the source's call; ? = inconclusive; nt = not tested or not shown; ! = a repeat was not active.

SMILES	D1 agonist	D3 ag	D3 antag	D1 antagonist	D1 PAM
O=C(NC(c1ccc(F)cc1)c1ccc2ccccc2n1)C1CCN(CCOc2ccc(Cl)cc2)CC1 (configuration not stated)	nt	-24	-118*	nt	nt
CCC(C(=O)NC1CCCCC1)n1nc(C)c2sc3ccccc3c2c1=O (configuration not stated)	1	1	nt	-17	0
FC(F)(F)c1cccc(NC(=S)N2CCN(c3ccccn3)CC2)c1	4	6	-106*	-30*	-3
Cc1ccc(Cl)cc1NC(=O)Cn1c(=O)n(CCC(=O)NCc2ccc3c(c2)OCO3)c(=O)c2sccc21	4	4	nt	-17	1
FC(F)(F)c1cc(-c2cccs2)nc(-n2cc(Br)cn2)n1	1	10	16	4	2
CC1COCC(C)N1C1=C(Cl)C(=O)c2ccccc2C1=O (configuration not stated)	nt	-9	-58*	nt	nt
COc1cc2nc(NCc3ccccc3)n3nc(-c4ccccc4)nc3c2cc1OC	1	-8	nt	-4	-4
CCOC(=O)c1cc(C#N)c(Oc2cccc(C(F)(F)F)c2)nc1-c1ccccc1	18	1	13	-5	-5
Cc1ccccc1NC(=O)/C(=C\c1cccs1)NC(=O)c1ccccc1	3	-8	-54*	-7	-3
COc1ccc(C2CNC(=O)C2)cc1OC1CCCC1 (configuration not stated)	1	8	-8	-42*!	2
CN(c1ccccc1)S(=O)(=O)c1cccc(NC(=O)CSc2n[nH]c(N)n2)c1	2	8	13	-45*	-19
CC(C)(C)OC(=O)N1CCC(c2c(C(=O)NC3CCCCC3)cnn2-c2cccc(F)c2)CC1	1	1	nt	18	3
O=C(Cn1nnc(-c2ccccc2)n1)N/N=C/c1cc([N+](=O)[O-])ccc1O	1	-20	-76*	4	-7
COc1ccc(Oc2nc3c(c(=O)n(C)c(=O)n3C)n2Cc2ccc(Cl)cc2Cl)cc1	2	3	nt	-6	0
COc1ccc(C2(CNC(C)=O)CCCC2)cc1OC	6	-3	-23	-9	0
CCOc1ccc(NC(=O)CN(C)Cc2ccc3c(c2)OCO3)cc1S(=O)(=O)N1CCCC1	0	-15	-68*	-35*	-6
Cc1cc2cc(CNC(=O)c3cccc([N+](=O)[O-])c3)ccc2n1C	-1	1	3	-29	-3
CC1CCN(CCOc2ccc(Cl)c(Cl)c2)CC1	6	1	-51*	-6	-6
COc1ccc(-c2noc(N3CCC(C(=O)Nc4ccccc4Cl)CC3)n2)cc1	3	-8	-26	-34*	-7
Cc1nc(-c2ccccc2)sc1C1(C)CC(c2cccc([N+](=O)[O-])c2)=NO1 (configuration not stated)	2	13	4	-42*	-1
Cc1ccc(Cl)cc1NC(=O)Nc1cccs1	24	-11	-19	-63*	-9
C/C(=N\NC(=S)NCc1ccccc1)c1ccccc1	1	-3	-28	14	0
COc1ccc(-c2noc(-c3ccc(NCc4ccco4)c([N+](=O)[O-])c3)n2)cc1	2	10	nt	-32*	2
COc1ccc(-c2cc3ccc(OC(C)C(=O)O)cc3oc2=O)cc1 (configuration not stated)	4	2	4	-30*	-6
COc1ccc(NC(=O)CCCNS(=O)(=O)c2cccs2)cc1	4	2	14	-9	0
SMILES	D1 agonist	D3 ag	D3 antag	D1 antagonist	D1 PAM
CCn1nc(C)cc1C(=O)OCC(=O)c1ccc(Cl)cc1	3	9	6	-63*	-8
Cc1ccc(C(=O)CSc2nnc3ccc4ccccc4n23)cc1	0	7	nt	-11	-1
O=S(=O)(Nc1cc(Cl)ccc1-n1cncn1)c1ccc(F)cc1	4	-1	-5	-1	-1
Cc1csc2nc(CNS(=O)(=O)c3ccc4c(c3)CCCC4)cn12	10	12	4	-60*	-17
c1ccc(-c2cc(-c3nnco3)c3ccccc3n2)nc1	-1	-5	-10	-2	10
Cc1[nH]c2ccc(F)cc2c1CCN(Cc1cccnc1)C(=S)Nc1ccc(F)cc1	21	-4	-13	-37*	-12
CC(NS(=O)(=O)c1ccc(Br)cc1)c1ccccc1 (configuration not stated)	1	4	-1	-34*	-8
CC(C)c1ccccc1Oc1c(C(F)(F)F)oc2c(CN3CCN(C)CC3)c(O)ccc2c1=O	13	-22	nt	-33*	-1
Cc1c(C2Nc3ccccc3NC3=C2C(=O)CC(C)(C)C3)cnn1C (configuration not stated)	0	-3	-71*	-1	3
O=C1CS(=O)(=O)N(Cc2ccccc2F)c2ccc(Br)cc21	nt	16	9	nt	nt
O=S(=O)(NCCCN1CCN(c2ccccc2F)CC1)c1cccc2cccnc12	3	5	-96*	-73*	-10
COc1ccc(NC(=O)CNC(=O)C23CC4CC(CC(C4)C2)C3)c(OC)c1	2	5	9	11	-2
CCOC(=O)c1cc(C)n(CC2CCC(C(=O)Nc3ccccc3OC)CC2)c1C (configuration not stated)	0	-4	nt	1	-1
Cc1ccc(NC(=O)c2ccc3snnc3c2)cc1Cl	11	-2	nt	-3	-2
O=C(CSc1nnc(-c2ccccc2)c(-c2ccccc2)n1)Nc1ccccc1Cl	6	9	nt	12	-1
CCCOc1ccc(C(=O)Nc2cc3nn(-c4ccc(CC)cc4)nc3cc2C)cc1	0	3	nt	12	-1
Cc1ccc(NC2=C/C(=N/S(=O)(=O)c3cccs3)c3ccccc3C2=O)cc1	-2	-12	-72*	4	-2
Cc1c(Cl)cccc1-c1ccc(CNCCSc2nnnn2-c2ccccc2)o1	8	-21	nt	0	4
COc1cccc(-n2ccn(CC(=O)Nc3ccccc3F)c(=O)c2=O)c1	9	2	nt	-22	-4
CC(C)OC(=O)/C(C#N)=C\c1cccnc1	1	-2	2	11	2
COC(=O)c1ccc(NC(=O)Cc2ccc(F)cc2)cc1	0	-8	0	-30*	-4
COCCNC(=O)c1ccc2c(=O)n(CCOC)c(SCC(=O)c3c[nH]c4ccccc34)nc2c1	3	6	nt	-21	-3
O=C(c1ccc(-c2ccccc2)cc1)N1CCN(Cc2ccccn2)CC1	0	-5	26	-31*	-2
CC(NC(=O)Nc1cccc([N+](=O)[O-])c1)(C(F)(F)F)C(F)(F)F	26	3	8	-36*	2
